Test results: PubChem BioAssay (Tox21)
Results filed as inconclusive are left out. Where a call stands in place of a potency, no number is given. The source made the active and inactive calls. Unless noted, calls come from the whole dose curve.

What was measured:
[1] = Nuclear factor erythroid 2-related factor 2/antioxidant responsive element (Nrf2/ARE) small molecule agonists: qHTS cell viability counter screen in human keratinocytes (AID 1919968; active = well fitted curve in the direction sought with a large enough effect in the repeat runs; an effect the other way counts as inactive or inconclusive; note: nearly all actives have a fitted effect of over 55% in size; note: potency is the fitted concentration of half-maximal effect)
Method in brief: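 Cells of the KeratinoSens line were plated at 1,500 per well and left for 5 h before compound transfer from DMSO stocks. After a 23 h incubation (37 C, 5% CO2), CellTiter-Fluor was added. Signal was taken as fluorescence intensity 1 h later.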

[2] = target: KiSS-1 receptor (Homo sapiens) (UniProt Q969F8); assay: Human kisspeptin (KISS1R) small molecule agonists, calcium flux assay in KISS1R-HEK293 cells (AID 1920064; active = well fitted curve in the direction sought with a large enough effect in the repeat runs; an effect the other way counts as inactive or inconclusive)
Method in brief: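 Cell line: HEK293, stable human KISS1R. Dye loading 1 h at 37 C after 18 h culture. Read: kinetic fluorescence, 480/540 nm, 3 min at 1 s intervals.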

[3] = G protein-coupled receptor (GPCR) small molecule agonists, calcium flux assay: HEK293 wild type cell line counter screen (AID 1920065)
Method in brief: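 Tox21 10K compounds, 15 concentrations each in triplicate, pin-transferred in DMSO onto dye-loaded cells; kinetic read at 480/540 nm for 3 min, 1 s intervals.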

[4] = p53 small molecule agonists, cell-based qHTS assay with rat liver microsomes (AID 1963578)
Method in brief: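 Read-out is beta-lactamase reporter fluorescence (LiveBLAzer, 2 h, room temperature, dark) in p53RE-bla cells treated 16 h at 37 C with compound, rat liver microsomes and NADPH, both 0.5 mg/mL final.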

[5] = p53 small molecule agonists, cell-based qHTS assay with human liver microsomes: qHTS cell viability counter screen (AID 1963579); note: nearly all actives have a fitted effect of over 45% in size
Method in brief: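 Cells carrying the p53 response-element beta-lactamase reporter are treated for 16 h at 37 C with test compounds in the presence of human liver microsomes and NADPH (both 0.5 mg/mL final); ATP-based CellTiter-Glo luminescence then reports viability.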

[6] = p53 small molecule agonists, cell-based qHTS assay with rat liver microsomes: qHTS cell viability counter screen (AID 1963580); note: nearly all actives have a fitted effect of over 45% in size
Method in brief: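 Cytotoxicity counter screen: intracellular ATP read by CellTiter-Glo luminescence in the p53 reporter wells. HCT-116 p53RE-bla cells were treated for 16 h at 37 C alongside rat liver microsomes and NADPH, each 0.5 mg/mL final.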

[7] = p53 small molecule agonists, cell-based qHTS assay: qHTS cell viability counter screen (AID 1963581); note: nearly all actives have a fitted effect of over 45% in size
Method in brief: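 ATP content measured by luminescence in HCT-116 p53RE-bla cells treated 16 h at 37 C, same wells as the reporter screen.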

[8] = p53 small molecule agonists, cell-based qHTS assay (AID 1963582; active = well fitted activation curve with a large enough effect in the signal ratio in the repeat runs, not every such curve was filed as active; the % refers to the signal ratio)
Method in brief: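 16 h compound exposure (37 C) of p53 response element–bla cells, preceded by 5 h recovery at 37 C/5% CO2; read-out via LiveBLAzer B/G FRET substrate, 2 h RT, fluorescence intensity.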

[9] = target: 5-hydroxytryptamine receptor 2A (Homo sapiens) (UniProt P28223); assay: 5-hydroxytryptamine receptor 2A (HTR2A) small molecule agonists, cell-based qHTS assay (AID 1963587); note: nearly all actives have a fitted effect of over 30% in size
Method in brief: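 Kinetic calcium-flux fluorescence (2 min, 1 sec intervals) after compound addition in agonist mode. HTR2A-CHO cells were cultured 18 h, then dye-loaded 1 h at 37 C.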

[10] = target: Muscarinic acetylcholine receptor M1 (Homo sapiens) (UniProt P11229); assay: Cholinergic receptor muscarinic 1 (CHRM1) small molecule antagonists, cell-based qHTS assay (AID 1963588); note: nearly all actives have a fitted effect of over 40% in size
Method in brief: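 Compounds were tested at 15 concentrations in three independent runs. Dye-loaded CHRM1-CHO cells were exposed 5 min at room temperature before stimulation by acetylcholine added at 50nM. Intracellular calcium was read kinetically on FDSS for 3 min.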

[11] = target: Muscarinic acetylcholine receptor M1 (Homo sapiens) (UniProt P11229); assay: Cholinergic receptor muscarinic 1 (CHRM1) small molecule agonists, cell-based qHTS assay (AID 1963589); note: nearly all actives have a fitted effect of over 35% in size
Method in brief: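 Homogeneous fluorescence calcium flux, agonist mode. Human M1-expressing CHO cells; compound dosed at 15 concentrations, three independent runs; signal sampled every 1 sec.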

[12] = cAMP Responsive Elements (CRE) small molecule agonists, cell-based qHTS assay (AID 1963590)
Method in brief: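 HEK 293T cells stably bearing CRE-bla were plated at 2,000 cells per well and rested 18 h. Compounds, positive controls or DMSO were added for 3 h at 37 C. LiveBLAzer B/G substrate was then loaded for 2 h at room temperature.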

[13] = cAMP Responsive Elements (CRE) small molecule antagonists, cell-based qHTS assay (AID 1963591; active = well fitted inhibition curve with a large enough effect in the signal ratio in the repeat runs, not every such curve was filed as active; the % refers to the signal ratio)
Method in brief: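 First, CRE-bla HEK293T cells settled 18 h at 37 C. Next, compound and 0.25 uM final NKH477 were applied for 3 h. Last, LiveBLAzer B/G substrate was loaded for 2 h at room temperature.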

[14] = target: Beta-2 adrenergic receptor (Homo sapiens) (UniProt P07550); assay: Adrenergic beta2 receptor (ADRB2) small molecule antagonists, cell-based qHTS assay (AID 1963592); note: series mostly up to about 92 µM; nearly all actives have a fitted effect of over 50% in size
Method in brief: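 Assay format: CHO-ADRB2 cells, 18-20hr seeding at 37C/5% CO2, then compound plus 1nM isoproterenol agonist mix for 0.5hr RT. Homogeneous time-resolved fluorescence cAMP detection after 1hr, expressed as 665/615 nm ratio.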

[15] = target: D(2) dopamine receptor (Homo sapiens) (UniProt P14416); assay: Dopamine D2 receptor (DRD2) small molecule agonists, cell-based qHTS assay (AID 1963594); note: nearly all actives have a fitted effect of over 35% in size
Method in brief: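 cAMP accumulation in DRD2-HEK293 cells measured by HTRF after 1 h detection; compounds added 10 min before NKH477 (200nM […]) forskolin-analogue stimulation, 30 min at room temperature, with Ro20-1724 present at 0.1 mM final.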

[16] = target: D(2) dopamine receptor (Homo sapiens) (UniProt P14416); assay: Dopamine D2 receptor (DRD2) small molecule antagonists, cell-based qHTS assay (AID 1963595; active = well fitted inhibition curve with a large enough effect in the signal ratio in the repeat runs, with a control signal flat; the % refers to the signal ratio)
Method in brief: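 In this cell-based antagonist screen, compounds act for 10 min at room temperature before a 30 min challenge with 12 nM quinpirole and 200 nM NKH477. cAMP is quantified by HTRF competition in DRD2-HEK293 cells containing 0.1 mM Ro20-1724.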

[17] = p53 small molecule agonists, cell-based qHTS assay with human liver microsomes (AID 1963577)
Method in brief: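 Compounds act here after metabolic activation: human liver microsomes and NADPH, both at 0.5 mg/mL final, were co-added to p53RE-bla cells. Incubation ran 16 h at 37 C, followed by LiveBLAzer detection.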

[18] = target: 5-hydroxytryptamine receptor 2A (Homo sapiens) (UniProt P28223); assay: 5-hydroxytryptamine receptor 2A (HTR2A) small molecule antagonists, cell-based qHTS assay (AID 1963586); note: nearly all actives have a fitted effect of over 45% in size; note: potency is the fitted concentration of half-maximal effect
Method in brief: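 CHO cells stably expressing human HTR2A were plated for 18 h at 37 C, then loaded with calcium dye for 1 h. Compounds were preincubated 5 min at room temperature before DOI (4 nM solution) was added. Kinetic fluorescence was read for 3 min.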

[19] = target: Beta-2 adrenergic receptor (Homo sapiens) (UniProt P07550); assay: Adrenergic beta2 receptor (ADRB2) small molecule agonists, cell-based qHTS assay (AID 1963593);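 note: CHO cells stably overexpressing human ADRB2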
Method in brief: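 CHO cells stably over-expressing ADRB2 were plated overnight at 37C, then dosed with compounds plus a stimulation mix containing 100uM IBMX and 25uM Ro-20-1724 for 0.5hr at room temperature. cAMP was measured by HTRF competition, 1hr.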

Chain of Beta-2 adrenergic receptor (Homo sapiens) (P07550 whole entry, looked up): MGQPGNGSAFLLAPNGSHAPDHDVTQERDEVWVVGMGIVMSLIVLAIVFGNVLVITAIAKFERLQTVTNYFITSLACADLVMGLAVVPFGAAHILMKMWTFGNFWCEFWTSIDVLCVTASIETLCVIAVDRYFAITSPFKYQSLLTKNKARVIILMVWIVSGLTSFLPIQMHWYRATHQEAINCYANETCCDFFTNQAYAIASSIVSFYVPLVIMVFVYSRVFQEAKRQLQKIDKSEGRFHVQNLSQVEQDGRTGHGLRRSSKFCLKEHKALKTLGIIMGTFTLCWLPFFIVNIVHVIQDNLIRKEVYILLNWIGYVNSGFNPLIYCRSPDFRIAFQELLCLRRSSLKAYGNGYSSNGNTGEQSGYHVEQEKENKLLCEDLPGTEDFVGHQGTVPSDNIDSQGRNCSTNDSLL
Chain of D(2) dopamine receptor (Homo sapiens) (P14416 whole entry, looked up): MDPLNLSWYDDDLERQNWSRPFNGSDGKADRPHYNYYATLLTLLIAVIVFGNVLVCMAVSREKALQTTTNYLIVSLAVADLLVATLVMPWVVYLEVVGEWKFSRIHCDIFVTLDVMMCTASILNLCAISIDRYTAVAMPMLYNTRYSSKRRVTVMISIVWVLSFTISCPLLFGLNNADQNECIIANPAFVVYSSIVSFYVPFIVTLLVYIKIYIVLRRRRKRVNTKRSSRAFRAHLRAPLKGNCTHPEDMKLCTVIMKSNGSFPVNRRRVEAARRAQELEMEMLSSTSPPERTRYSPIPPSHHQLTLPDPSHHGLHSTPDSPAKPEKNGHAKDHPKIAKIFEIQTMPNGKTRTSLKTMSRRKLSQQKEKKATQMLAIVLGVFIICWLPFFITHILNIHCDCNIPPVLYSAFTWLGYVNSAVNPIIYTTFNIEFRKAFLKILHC
Chain of 5-hydroxytryptamine receptor 2A (Homo sapiens) (P28223 whole entry, looked up): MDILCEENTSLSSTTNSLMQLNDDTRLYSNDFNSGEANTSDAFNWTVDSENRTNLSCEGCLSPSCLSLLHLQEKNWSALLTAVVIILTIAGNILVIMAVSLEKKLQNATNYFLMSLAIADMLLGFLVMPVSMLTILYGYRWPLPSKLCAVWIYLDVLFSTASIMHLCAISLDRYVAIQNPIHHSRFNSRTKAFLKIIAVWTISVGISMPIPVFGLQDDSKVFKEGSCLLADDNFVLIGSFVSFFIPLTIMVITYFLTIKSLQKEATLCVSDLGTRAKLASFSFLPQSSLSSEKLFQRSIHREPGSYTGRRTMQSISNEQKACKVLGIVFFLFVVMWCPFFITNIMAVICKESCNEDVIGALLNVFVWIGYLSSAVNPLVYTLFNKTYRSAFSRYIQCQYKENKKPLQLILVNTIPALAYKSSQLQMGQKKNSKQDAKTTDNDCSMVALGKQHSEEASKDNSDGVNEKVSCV
Chain of Muscarinic acetylcholine receptor M1 (Homo sapiens) (P11229 whole entry, looked up): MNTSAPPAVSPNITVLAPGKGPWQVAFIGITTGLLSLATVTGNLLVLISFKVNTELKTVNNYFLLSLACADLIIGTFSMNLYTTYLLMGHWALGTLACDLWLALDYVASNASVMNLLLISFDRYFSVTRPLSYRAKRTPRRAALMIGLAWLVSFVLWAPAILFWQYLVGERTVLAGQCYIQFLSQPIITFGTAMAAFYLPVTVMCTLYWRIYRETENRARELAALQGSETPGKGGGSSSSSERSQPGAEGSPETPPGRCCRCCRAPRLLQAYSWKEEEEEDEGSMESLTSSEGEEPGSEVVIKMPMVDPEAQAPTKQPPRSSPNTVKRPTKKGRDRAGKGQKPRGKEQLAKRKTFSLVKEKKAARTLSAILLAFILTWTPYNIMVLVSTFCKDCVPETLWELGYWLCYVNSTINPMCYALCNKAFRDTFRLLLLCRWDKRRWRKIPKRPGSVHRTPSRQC
Chain of KiSS-1 receptor (Homo sapiens) (Q969F8 whole entry, looked up): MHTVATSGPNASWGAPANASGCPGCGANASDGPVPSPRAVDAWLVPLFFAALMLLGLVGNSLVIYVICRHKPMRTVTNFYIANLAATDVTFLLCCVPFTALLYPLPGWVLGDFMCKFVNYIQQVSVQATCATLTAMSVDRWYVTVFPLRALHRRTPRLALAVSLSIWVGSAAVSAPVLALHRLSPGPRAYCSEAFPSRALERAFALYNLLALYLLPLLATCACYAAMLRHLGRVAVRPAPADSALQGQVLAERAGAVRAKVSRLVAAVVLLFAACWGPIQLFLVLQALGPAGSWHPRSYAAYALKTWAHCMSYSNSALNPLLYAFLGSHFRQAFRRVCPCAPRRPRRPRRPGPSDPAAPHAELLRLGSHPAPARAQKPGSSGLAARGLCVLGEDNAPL

| SMILES | Potency [1] | outcome [2] | outcome [3] | Potency [4] | Potency [5] | Potency [6] | Potency [7] | Potency [8] | Potency [9] | Potency [10] | Potency [11] | Potency [12] | Potency [13] | Potency [14] | Potency [15] | Potency [16] | Potency [17] | Potency [18] | Potency [19] |
| --- | --- | --- | --- | --- | --- | --- | --- | --- | --- | --- | --- | --- | --- | --- | --- | --- | --- | --- | --- |
| CCN(CC)c1ccc(C=O)cc1 | inactive | inactive | inactive | inactive | inactive | inactive | inactive | inactive | inactive | inactive | inactive | inactive | inactive | inactive | inactive | inactive |  |  |  |
| CC(CC(=O)O)CC(C)(C)C (configuration not stated) | inactive | inactive | inactive | inactive | inactive | inactive | inactive | inactive | inactive |  | inactive | inactive | inactive | inactive | inactive | inactive |  |  |  |
| CN(C)CCCOC1(Cc2ccccc2)CCCCCC1 | inactive | inactive | inactive | inactive |  | inactive |  |  | inactive | inactive | inactive |  | inactive | inactive | inactive | inactive | inactive | 10.3 µM (active) | inactive |
| CCCCCCCCCCCCCCCCCCOS(=O)(=O)O | 68.6 µM (active) | inactive | inactive | inactive | inactive |  | inactive | inactive |  | inactive | inactive | inactive | inactive | inactive | inactive | inactive | inactive | inactive |  |
